GPR151 ag: activates the human receptor GPR151; actives 1% (n = 650,000); Q8TDV0; PathHunter beta-arrestin GPR151 cells, luminescence; AID 1508602; activation, % at 11.2 µM; in the data active = activation above about 4.9%;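 also: 0% = median of compound wells and 100% = cells with positive control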
Target sequence (Q8TDV0 whole entry, looked up): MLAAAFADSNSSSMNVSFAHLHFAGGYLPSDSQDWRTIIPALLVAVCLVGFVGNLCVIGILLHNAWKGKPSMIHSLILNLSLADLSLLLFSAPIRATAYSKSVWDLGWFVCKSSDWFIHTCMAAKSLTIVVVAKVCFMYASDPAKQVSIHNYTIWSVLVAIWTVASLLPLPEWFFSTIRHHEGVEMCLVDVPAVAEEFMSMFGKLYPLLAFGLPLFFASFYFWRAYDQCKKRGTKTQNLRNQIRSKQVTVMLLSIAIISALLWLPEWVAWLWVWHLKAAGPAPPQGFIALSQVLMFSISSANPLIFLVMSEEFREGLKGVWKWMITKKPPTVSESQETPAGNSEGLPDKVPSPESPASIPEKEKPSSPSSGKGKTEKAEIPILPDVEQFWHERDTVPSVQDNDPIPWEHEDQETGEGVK
MITF primary: blocks human microphthalmia-associated transcription factor | actives 0.91% (n = 650,000) | O75030 | AlphaScreen MITF homodimerization, bead proximity signal | inhibition, % at 2.6 µM; in the data active = inhibition above about 50%;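 also: 0% = vehicle wells with protein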
FBW7 act: activators of human E3 ligase FBW7. normalized activity (activation), % at 26.1 µM. Q969H0. actives 0.13% (n = 650,000). AlphaScreen FBW7–phospho-cyclin E peptide binding, activator screen; in the data active = normalized activity above about 1.9%;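 also: purified mutant Fbw7 with reduced substrate affinity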
TEAD-YAP inh: TEAD-YAP interaction inhibition | HEK-TIYL cells, TEAD-Gal4/YAP UAS-luciferase luminescence | inhibition, % at 9.12 µM | actives 1.4% (n = 640,000); in the data active = inhibition above about 32%;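 also: 0% = median of test compound wells and 100% = reference inhibitor wells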
MITF confirm: confirmation of human MITF inhibitors | shares compounds with MITF primary | AlphaScreen MITF homodimerization, biotin/His-MITF beads | inhibition, % at 2.6 µM | actives 16% (n = 4,700) | AID 1259372;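 active = inhibition above a cutoff derived from the DMSO control wells, cut at about 28% in these data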;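 also: 0% = MITF dimer wells with DMSO only; inhibitors lower the bead chemiluminescence by keeping MITF from dimerizing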
AS interf DR: AlphaScreen optical interference, dose response counter-screen. shares compounds with MITF primary. AlphaScreen optical interference counterscreen, cell-free. IC50, µM. actives 6% (n = 480). AID 1259373; call rule not given here
AlphaScreen intf2: optically interferes with AlphaScreen signal; shares compounds with MITF primary; actives 7.6% (n = 4,700); inhibition, % at 2.6 µM; LysRS AlphaScreen counterscreen, signal interference, triplicate; AID 1259376;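 active = inhibition above a cutoff derived from the DMSO control wells, cut at about 30% in these data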
* = called active by the depositor; ! = not confirmed by another sample. Hits are enriched below; roughly 3.5% of the tested compounds scored in any of these assays.

For COc1ccc(C(=O)NCCc2nnc3ccc(SCc4cccc(C)c4)nn23)cc1 the results were GPR151 ag -0.1, MITF primary -0.9, FBW7 act 0.0 and TEAD-YAP inh 5.8.
`CCOC(=O)N1CCN(c2ncnc3c2c(-c2ccccc2)cn3-c2ccc(OCC)cc2)CC1` gave GPR151 ag 1.9, MITF primary -9.6, FBW7 act -0.1 and TEAD-YAP inh 1.5.
`CC1NC(=O)NC1CCCCCC(=O)OCC(=O)c1ccccc1` (stereo not given) gave GPR151 ag -1.6, MITF primary 114.6*, FBW7 act -0.6, TEAD-YAP inh -8.9, MITF confirm 117.7* and AlphaScreen intf2 100.3*.
Screening c1cc2c(cc1Cc1nn[nH]n1)OCO2 returned GPR151 ag 1.4, MITF primary 66.2*, FBW7 act -0.2, TEAD-YAP inh 1.2, MITF confirm 4.2 and AlphaScreen intf2 -1.8.
CN(C)CCNc1nc(C2COc3ccccc3O2)nc2ccc(-c3cn[nH]c3)cc12 (stereo not given) was read as GPR151 ag -2.4, MITF primary 51.8*!, FBW7 act 0.6, TEAD-YAP inh -8.7, MITF confirm 63.6*, AS interf DR >6.48 and AlphaScreen intf2 -12.5.
For COc1ccc(OC)c(NC(=O)c2cc3ccc(O)cc3oc2=Nc2ccc(C(=O)O)cc2)c1 the results were GPR151 ag 0.4, MITF primary 55.4*, FBW7 act -0.4, TEAD-YAP inh 6.1, MITF confirm 79.1*, AS interf DR >5.54 and AlphaScreen intf2 -15.3.
For CN(C(=O)c1cccs1)C(Cc1ccccc1)C1CCN(C(=O)c2ccn(C)n2)CC1 (stereo not given) the results were GPR151 ag -0.2, MITF primary 73.8*, FBW7 act 1.5, TEAD-YAP inh -23.9, MITF confirm 5.6 and AlphaScreen intf2 -1.3.
`CCN1C(=O)NC(c2ccc([N+](=O)[O-])cc2)C(C(=O)OCCc2ccccc2)=C1C` (stereo not given) gave GPR151 ag -0.6, MITF primary 75.9*, FBW7 act 0.6, TEAD-YAP inh -10.1, MITF confirm 1.7 and AlphaScreen intf2 21.8.
CN1CCN(S(=O)(=O)c2ccc(Sc3ccc(S(=O)(=O)N4CCN(C)CC4)cc3)cc2)CC1 was read as GPR151 ag -0.7, MITF primary -4.4, FBW7 act -0.2 and TEAD-YAP inh 9.2.
`COc1ccc(S(=O)(=O)NCC2CCCN(Cc3cccc(C)n3)C2)cc1` (stereo not given) gave GPR151 ag -0.1, MITF primary 8.3, FBW7 act -0.1 and TEAD-YAP inh 1.1.
COc1cc(CN2CCN(S(=O)(=O)c3ccc(F)cc3)CC2)cc(OC)c1OC was read as GPR151 ag 1.7, MITF primary 51.5*, FBW7 act 0.0, TEAD-YAP inh 6.4, MITF confirm -1.9 and AlphaScreen intf2 6.7.
COC(=O)c1c(NC(=O)C(C)N2C(=O)c3ccccc3C2=O)sc2c1CCC(C)C2 (stereo not given) was read as GPR151 ag -0.9, MITF primary 17.9, FBW7 act 1.1 and TEAD-YAP inh -6.2.
O=C(COC(=O)/C=C/c1ccco1)Nc1nc2c(F)c(F)c(F)cc2s1 was read as GPR151 ag -0.1, MITF primary 17.0, FBW7 act -0.1 and TEAD-YAP inh 1.7.
Screening COc1ccc(C2OC2C(=O)c2c[nH]c3ccccc23)cc1 (stereo not given) returned GPR151 ag 1.3, MITF primary 0.5, FBW7 act -0.1 and TEAD-YAP inh -3.5.
O=c1[nH]c(/C=C/c2ccco2)nc(O)c1[N+](=O)[O-] was read as GPR151 ag 0.1, MITF primary 83.3*, FBW7 act -0.7, TEAD-YAP inh 2.4, MITF confirm 67.0*, AS interf DR >6.48 and AlphaScreen intf2 -6.6.
For COc1cc(SC)ccc1C(=O)Nc1nc2c(s1)C(=O)CC(C)(C)C2 the results were GPR151 ag -1.7, MITF primary 12.9, FBW7 act 0.6 and TEAD-YAP inh -22.1.
OCCN(CCO)c1ncnc2sc3c(c12)CCCC3 was read as GPR151 ag -0.4, MITF primary 68.5*, FBW7 act -0.1, TEAD-YAP inh -1.4, MITF confirm 8.3 and AlphaScreen intf2 14.6.
For CC(=O)N1CCc2c(sc(NC(=O)c3ccccc3Cl)c2C#N)C1 the results were GPR151 ag 2.9, MITF primary -7.6, FBW7 act -0.1 and TEAD-YAP inh 10.9.
For CC(C)OCCCNC(=O)C1CC(Cc2ccc(F)cc2)=NO1 (stereo not given) the results were GPR151 ag 1.5, MITF primary 53.0*, FBW7 act -0.2, TEAD-YAP inh -12.2, MITF confirm 23.5 and AlphaScreen intf2 11.8.
Screening COc1ccc2nc(NCCNC(=O)c3cc(OC)c(OC)c(OC)c3)c(C#N)cc2c1 returned GPR151 ag -0.7, MITF primary 15.0, FBW7 act 1.2 and TEAD-YAP inh -1.2.
`CCN(CC)CCCNC(=O)c1cccc(-n2c(=S)[nH]c3cc(Cl)ccc3c2=O)c1` gave GPR151 ag -0.2, MITF primary -14.9, FBW7 act 0.0 and TEAD-YAP inh -9.5.
Screening C=CCc1cccc(C)c1OCCN1CCOCC1 returned GPR151 ag 0.0, MITF primary 85.7*, FBW7 act -0.2, TEAD-YAP inh -1.6, MITF confirm 8.2 and AlphaScreen intf2 6.0.
Screening O=C(CCS(=O)(=O)c1ccc(Br)s1)NC1CCCc2ccccc21 (stereo not given) returned GPR151 ag -0.5, MITF primary -3.6, FBW7 act 0.0 and TEAD-YAP inh 7.5.
Cc1[nH]ncc1-c1ccc(NC(=O)[C@@H]2Cc3ccccc3CN2)c(OCCN(C)C)c1 was read as GPR151 ag -0.9, MITF primary 66.5*, FBW7 act -0.2, TEAD-YAP inh -3.5, MITF confirm 6.2 and AlphaScreen intf2 9.2.
For COc1ccc(CN2CCN(C3CC4CCC3C4)CC2)cc1 (stereo not given) the results were GPR151 ag -0.4, MITF primary 76.6*, FBW7 act 1.1, TEAD-YAP inh -4.5, MITF confirm 1.0 and AlphaScreen intf2 0.6.
`COc1ccc(/C=C2\C=C(c3ccccc3)N(c3cc(C)ccc3C)C2=O)cc1Br` gave GPR151 ag -0.1, MITF primary -6.8, FBW7 act 0.1 and TEAD-YAP inh 5.8.
For Cc1cc(Cl)cc(C)c1OCCOCCNC(C)C the results were GPR151 ag -0.1, MITF primary 50.7*, FBW7 act 0.5, TEAD-YAP inh 0.6, MITF confirm -6.9 and AlphaScreen intf2 -6.1.
O=C(NNC(=O)c1cc2ccccc2cc1O)Nc1cccc([N+](=O)[O-])c1 was read as GPR151 ag -1.6, MITF primary -4.8, FBW7 act -0.2 and TEAD-YAP inh -6.5.
Screening CCN(CC)c1ccc(NC(=O)C2CC3CCCN3C23C(=O)N(C)c2ccccc23)c(C)c1 (stereo not given) returned GPR151 ag 0.3, MITF primary 4.8, FBW7 act 0.0 and TEAD-YAP inh -5.7.
For O=c1c(-c2ccc(O)cc2)coc2cc(OC3OC(CO)C(O)C(O)C3O)cc(O)c12 (stereo not given) the results were GPR151 ag 0.2, MITF primary -12.1, FBW7 act -0.2 and TEAD-YAP inh 14.7.
